PubChem BioAssay AID1159580 (chemical genetic matrix, 2015)
“And” between values parts separate entries of the source, which are not always exact repeats. Identical values can stand only once. About 2,000 (36%) of roughly 5,500 compounds were called active. Roughly 18% stayed inconclusive and do not appear here. No stated cut-off is given here; in the data, active means normalized growth mostly below about 0.91 (no sharp cut-off); inconclusive means no clear call, values can overlap the other calls; inactive means mostly above about 0.92. The list shows a part of the results.

Assay: chemical genetic growth profiling, strain panel (AID 1159580);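 further: tested at 20 µM; growth read once vehicle control cultures reached saturation at 30 °C; 1 = growth at the plate median or of vehicle wells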
Conditions: S. cerevisiae deletion strains, growth OD

Measured: normalized growth

COC(=O)CCC(C)C1CCC2C3CC[C@@H]4C[C@H](O)CC[C@]4(C)C3C[C@H](O)[C@]12C (stereo partly drawn)
active: locus YAL021C, strain ccr4, stronger effect = lower value 1.11 [resistant] | locus YBL061C, strain skt5, stronger effect = lower value 0.9 | locus YBR023C, strain chs3, stronger effect = lower value 0.909 | locus YDR137W, strain rgp1, stronger effect = lower value 0.754 | locus YDR159W, strain sac3, stronger effect = lower value 0.757 | locus YDR195W, strain ref2 0.802 | locus YDR392W, strain spt3, stronger effect = lower value 0.331 | locus YER155C, strain BEM2 (second series), stronger effect = lower value 0.746 | locus YGR229C, strain SMI1, stronger effect = lower value 0.709 | locus YHR013C, strain ard1, stronger effect = lower value 1.34 [resistant] | locus YHR079C, strain IRE1, stronger effect = lower value 0.826 | locus YHR142W, strain chs7, stronger effect = lower value 0.819 | locus YJL095W, strain BCK1 (second series), stronger effect = lower value 0.867 | locus YJL166W, strain qcr8, stronger effect = lower value 0.892
0.819 (inactive) and 0.826 (active): locus YJL095W, strain BCK1, stronger effect = lower value
inactive: locus YAL013W, strain DEP1, stronger effect = lower value 0.983 | locus YAL026C, strain drs2, stronger effect = lower value 1 | locus YAL030W, strain snc1, stronger effect = lower value 0.987 | locus YBR009C, strain hhf1, stronger effect = lower value 0.925 | locus YBR021W, strain FUR4, stronger effect = lower value 1.01 | locus YBR171W, strain sec66, stronger effect = lower value 1.01 | locus YBR229C, strain ROT2, stronger effect = lower value 0.998 | locus YBR231C, strain swc5, stronger effect = lower value 0.978 | locus YBR279W, strain paf1, stronger effect = lower value 0.996 | locus YCL011C, strain gbp2, stronger effect = lower value 0.966 | locus YCL016C, strain dcc1, stronger effect = lower value 0.967 | locus YCL029C, strain bik1, stronger effect = lower value 1.01 | locus YCL061C, strain MRC1, stronger effect = lower value 0.992 | locus YCL069W, strain vba3, stronger effect = lower value 1.01 | locus YCR088W, strain abp1, stronger effect = lower value 1 | locus YDL005C, strain med2, stronger effect = lower value 0.983 | locus YDL035C, strain GPR1, stronger effect = lower value 0.989 | locus YDL040C, strain nat1, stronger effect = lower value 0.985 | locus YDL074C, strain BRE1, stronger effect = lower value 0.849 | locus YDL101C, strain DUN1, stronger effect = lower value 0.973 | locus YDL134C, strain PPH21, stronger effect = lower value 0.951 | locus YDL185W, strain tfp1, stronger effect = lower value 1.02 | locus YDL192W, strain arf1, stronger effect = lower value 0.922 | locus YDR001C, strain nth1, stronger effect = lower value 0.996 | locus YDR069C, strain doa4, stronger effect = lower value 1.04 | locus YDR101C, strain arx1, stronger effect = lower value 1 | locus YDR162C, strain NBP2, stronger effect = lower value 0.928 | locus YDR297W, strain sur2, stronger effect = lower value 0.986 | locus YDR318W, strain mcm21, stronger effect = lower value 0.993 | locus YDR334W, strain swr1, stronger effect = lower value 1.01 | locus YDR335W, strain msn5, stronger effect = lower value 0.975 | locus YDR388W, stronger effect = lower value 1.02 | locus YDR502C, strain sam2, stronger effect = lower value 1.02 | locus YEL003W, strain gim4, stronger effect = lower value 0.99 | locus YEL037C, strain rad23, stronger effect = lower value 1.01 | locus YEL061C, strain CIN8 (second series), stronger effect = lower value 0.999 | locus YEL061C, strain CIN8, stronger effect = lower value 0.975 | locus YER015W, strain faa2, stronger effect = lower value 1 | locus YER016W, strain bim1, stronger effect = lower value 0.962 | locus YER110C, stronger effect = lower value 1.02 | locus YER111C, strain swi4, stronger effect = lower value 0.996 | locus YER155C, strain BEM2, stronger effect = lower value 0.955 | locus YER167W, strain BCK2, stronger effect = lower value 1.01 | locus YFR010W, strain ubp6, stronger effect = lower value 1.04 | locus YGL078C, strain dbp3, stronger effect = lower value 1.02 | locus YGL086W, strain mad1, stronger effect = lower value 0.997 | locus YGL167C, strain pmr1, stronger effect = lower value 0.971 | locus YGL173C, strain kem1, stronger effect = lower value 0.992 | locus YGL227W, strain vid30, stronger effect = lower value 1 | locus YGL240W, strain doc1, stronger effect = lower value 0.928 | locus YGL248W, strain PDE1, stronger effect = lower value 0.95 | locus YGL253W, strain hxk2, stronger effect = lower value 0.985 | locus YGR135W, strain pre9, stronger effect = lower value 1.01 | locus YGR252W, strain gcn5, stronger effect = lower value 0.887 | locus YHR027C, strain rpn1, stronger effect = lower value 1 | locus YHR079C, strain IRE1 (second series), stronger effect = lower value 1 | locus YHR094C, strain hxt1, stronger effect = lower value 1.03 | locus YHR129C, strain ARP1, stronger effect = lower value 0.955 | locus YHR200W, strain rpn10, stronger effect = lower value 1.02 | locus YIL066C, strain RNR3, stronger effect = lower value 0.923 | locus YIL073C, strain SPO22, stronger effect = lower value 1.27 | locus YIL125W, strain kgd1, stronger effect = lower value 1.01 | locus YIR030C, strain dcg1, stronger effect = lower value 1.01 | locus YJL092W, strain hpr5, stronger effect = lower value 1 | locus YJL115W, strain asf1, stronger effect = lower value 1.01 | locus YJL129C, strain trk1, stronger effect = lower value 0.934 | locus YJL134W, strain LCB3, stronger effect = lower value 1.01 | locus YJL154C, strain vps35, stronger effect = lower value 1.01 | locus YJL164C, strain tpk1, stronger effect = lower value 0.957 | locus YJL168C, strain set2, stronger effect = lower value 1.01 | locus YJL187C, strain SWE1 (second series), stronger effect = lower value 0.979 | locus YJL187C, strain SWE1, stronger effect = lower value 0.995
0.923 (inactive) and 0.843 (active): locus YHR030C, strain SLT2, stronger effect = lower value
